Values joined by “and” are separate entries in the source; they are usually repeats but may differ in a detail not shown here. Equal entries are not always repeated. About 83,000 compounds went through this panel and 20% of them were active in at least one assay; those are over-represented in the sample as a whole.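 Interpretation: 100, growth as untreated; towards 0, rising growth inhibition; 0, no net growth; 0 to -100, cell death. Compounds scoring below 10 were considered active.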 Active and inactive are the calls of the source.
Key:
Test in all cases: NCI-60 one-dose screen, 48 h (100 = growth as untreated, 0 = no growth, -100 = all killed)
Conditions in all cases: 10 µM unless noted
DU-145 prostate = test system: DU-145 prostate
K-562 leukemia = test system: K-562 leukemia
MALME-3M melanoma = test system: MALME-3M melanoma
MDA-MB-231 breast = test system: MDA-MB-231 breast
RXF 393 renal = test system: RXF 393 renal
SF-268 CNS = test system: SF-268 CNS
SF-295 CNS = test system: SF-295 CNS
SF-539 CNS = test system: SF-539 CNS
UACC-257 melanoma = test system: UACC-257 melanoma
HCT-15 colon = test system: HCT-15 colon
HT29 colon = test system: HT29 colon
SNB-75 CNS = test system: SNB-75 CNS
SNB-19 CNS = test system: SNB-19 CNS
U251 CNS = test system: U251 CNS
PC-3 prostate = test system: PC-3 prostate
SK-MEL-5 melanoma = test system: SK-MEL-5 melanoma
UACC-62 melanoma = test system: UACC-62 melanoma
LOX IMVI melanoma = test system: LOX IMVI melanoma
SK-MEL-28 melanoma = test system: SK-MEL-28 melanoma
M14 melanoma = test system: M14 melanoma

Measured: growth

Nc1ccc(N=Nc2ccc(S(=O)(=O)O)cc2)cc1S(=O)(=O)O
inactive: DU-145 prostate 112% and 104% | K-562 leukemia 105% | MALME-3M melanoma 117% and 112% | MDA-MB-231 breast 88.2% and 104% | RXF 393 renal 99.9% and 61.2% | SF-268 CNS 95.2% and 103% | SF-295 CNS 121% and 87.8% | SF-539 CNS 102% and 100% | UACC-257 melanoma 150% | HCT-15 colon 102% and 96.7% | HT29 colon 118% and 96.2% | SNB-75 CNS 106% and 81.6% | SNB-19 CNS 96.5% | U251 CNS 99.6% and 95.5% | PC-3 prostate 92.2% and 74% | SK-MEL-5 melanoma 111% and 103% | UACC-62 melanoma 104% and 94.8% | LOX IMVI melanoma 93.7% and 92.1% | SK-MEL-28 melanoma 109% and 104%

O=[N+]([O-])c1ccccc1/C=N\Nc1ccccc1
inactive: DU-145 prostate 97.7% and 103% | K-562 leukemia 37.9% and 40.2% | MALME-3M melanoma 98.7% and 116% | MDA-MB-231 breast 74.1% and 65% | RXF 393 renal 110% and 105% | SF-268 CNS 78.5% and 89.5% | SF-295 CNS 102% and 76.9% | SF-539 CNS 88.1% and 106% | UACC-257 melanoma 94.3% and 103% | HCT-15 colon 42.5% and 60.2% | HT29 colon 102% and 111% | SNB-75 CNS 71.4% and 96% | U251 CNS 84.7% and 90% | PC-3 prostate 63% and 56.5% | SK-MEL-5 melanoma 90.3% and 88.6% | UACC-62 melanoma 18.7% and 19.9% | LOX IMVI melanoma 71.7% and 53.4% | SK-MEL-28 melanoma 115% and 117%

CCCCCCCCCCCCOc1ccccc1C=O
inactive: DU-145 prostate 111% | K-562 leukemia 83.7% | MDA-MB-231 breast 102% | RXF 393 renal 110% | SF-268 CNS 97.5% | SF-295 CNS 99% | SF-539 CNS 102% | UACC-257 melanoma 96.8% | M14 melanoma 101% | HCT-15 colon 101% | HT29 colon 96.7% | SNB-75 CNS 80.6% | SNB-19 CNS 98.4% | U251 CNS 87.4% | PC-3 prostate 108% | SK-MEL-5 melanoma 101% | UACC-62 melanoma 102% | LOX IMVI melanoma 90.1% | SK-MEL-28 melanoma 106%

CC(=O)Oc1cc(C(=O)O)cc(OC(C)=O)c1OC(C)=O
inactive: DU-145 prostate 118% and 113% | K-562 leukemia 108% | MALME-3M melanoma 115% and 96.5% | MDA-MB-231 breast 94% and 97.3% | RXF 393 renal 99.5% and 122% | SF-268 CNS 107% and 102% | SF-295 CNS 107% and 102% | SF-539 CNS 121% and 104% | UACC-257 melanoma 95.3% and 90.7% | HCT-15 colon 107% and 101% | HT29 colon 114% and 96.5% | SNB-19 CNS 93.4% and 108% | U251 CNS 93.1% and 105% | PC-3 prostate 93.4% and 95.5% | SK-MEL-5 melanoma 99.5% and 101% | UACC-62 melanoma 93.7% and 103% | LOX IMVI melanoma 96.3% and 96% | SK-MEL-28 melanoma 115% and 99.3%

CCOC(=O)c1sc(N)nc1-c1ccccc1
inactive: DU-145 prostate 113% | K-562 leukemia 96% | MALME-3M melanoma 120% | MDA-MB-231 breast 117% | RXF 393 renal 102% | SF-268 CNS 108% | SF-539 CNS 88.4% | UACC-257 melanoma 98.1% | M14 melanoma 99.7% | HCT-15 colon 97.3% | HT29 colon 96.8% | SNB-19 CNS 109% | U251 CNS 98.8% | PC-3 prostate 98% | SK-MEL-5 melanoma 100% | UACC-62 melanoma 112% | LOX IMVI melanoma 95.5% | SK-MEL-28 melanoma 109%

O=C1c2c(O)cc(O)cc2OC(c2ccc(O)c(O)c2)C1O (configuration not stated)
inactive: DU-145 prostate 132% | K-562 leukemia 104% | MALME-3M melanoma 118% | MDA-MB-231 breast 106% | RXF 393 renal 124% | SF-268 CNS 111% | SF-295 CNS 119% | SF-539 CNS 107% | UACC-257 melanoma 107% | HCT-15 colon 108% | HT29 colon 110% | SNB-75 CNS 96.1% | SNB-19 CNS 101% | U251 CNS 102% | PC-3 prostate 96.4% | SK-MEL-5 melanoma 104% | UACC-62 melanoma 106% | SK-MEL-28 melanoma 108%

Cc1ncsc1CCO
inactive: DU-145 prostate 112% and 105% | K-562 leukemia 103% and 108% | MALME-3M melanoma 118% and 86.2% | MDA-MB-231 breast 103% and 105% | RXF 393 renal 99% and 133% | SF-268 CNS 101% and 94.3% | SF-295 CNS 101% and 100% | SF-539 CNS 111% and 99.6% | UACC-257 melanoma 106% and 92.9% | HCT-15 colon 111% and 106% | HT29 colon 101% and 95.6% | SNB-75 CNS 111% and 91.5% | SNB-19 CNS 108% and 103% | PC-3 prostate 103% and 98.3% | SK-MEL-5 melanoma 109% and 98.2% | UACC-62 melanoma 111% and 95.5% | LOX IMVI melanoma 97.6% and 103% | SK-MEL-28 melanoma 116% and 104%

Nc1ccc2ccc(N)cc2c1
inactive: DU-145 prostate 96.1% | K-562 leukemia 57.3% | MALME-3M melanoma 33.1% | MDA-MB-231 breast 62.1% | RXF 393 renal 88.1% | SF-268 CNS 84.3% | SF-295 CNS 72.1% | SF-539 CNS 107% | M14 melanoma 84.1% | HCT-15 colon 74.4% | HT29 colon 94.2% | SNB-75 CNS 91.3% | SNB-19 CNS 96.1% | PC-3 prostate 60.3% | SK-MEL-5 melanoma 83% | UACC-62 melanoma 80.7% | LOX IMVI melanoma 65.1% | SK-MEL-28 melanoma 92.1%

S=C1SCN(Cc2ccccc2)CN1Cc1ccccc1
inactive: DU-145 prostate 41.8% | K-562 leukemia 46.4% | MALME-3M melanoma 92.1% | MDA-MB-231 breast 85% | RXF 393 renal 87.1% | SF-268 CNS 73.5% | SF-295 CNS 100% | SF-539 CNS 91.4% | UACC-257 melanoma 95.2% | HCT-15 colon 39.8% | HT29 colon 65.4% | SNB-75 CNS 76.1% | U251 CNS 80.2% | PC-3 prostate 46.6% | SK-MEL-5 melanoma 87.1% | UACC-62 melanoma 82.5% | LOX IMVI melanoma 69.3% | SK-MEL-28 melanoma 103%

O=[N+]([O-])c1ccc(/C=N\NC(=S)Nc2ccc(F)cc2)cc1
inactive: DU-145 prostate 102% and 87.1% | K-562 leukemia 104% | MALME-3M melanoma 92.6% | MDA-MB-231 breast 77.5% and 77.6% | RXF 393 renal 98% and 105% | SF-268 CNS 102% and 99.8% | SF-295 CNS 102% | SF-539 CNS 102% and 58.6% | UACC-257 melanoma 91.4% and 104% | HCT-15 colon 106% and 96.6% | HT29 colon 93.9% and 95.1% | PC-3 prostate 101% and 86% | SK-MEL-5 melanoma 102% and 101% | UACC-62 melanoma 104% and 91% | LOX IMVI melanoma 88.9% | SK-MEL-28 melanoma 103% and 104%

Cc1cccc(/C=C\C(=O)c2ccccc2)c1
67% (inactive) and 3.91% (active): K-562 leukemia
inactive: DU-145 prostate 99.9% and 104% | MALME-3M melanoma 91.5% | MDA-MB-231 breast 94% and 110% | RXF 393 renal 118% and 96.8% | SF-268 CNS 105% and 99.5% | SF-295 CNS 116% and 95.7% | SF-539 CNS 112% and 108% | UACC-257 melanoma 102% and 109% | HCT-15 colon 89% and 101% | SNB-75 CNS 90.5% and 112% | SNB-19 CNS 86.7% and 103% | PC-3 prostate 86.3% and 82.7% | SK-MEL-5 melanoma 106% and 95% | UACC-62 melanoma 90.2% and 105% | LOX IMVI melanoma 85.3% and 93.5% | SK-MEL-28 melanoma 110% and 120%

Source: PubChem BioAssay (NCI)
